This passage reports outcome and AC50 results from PubChem BioAssay (EPA / NIEHS).

As a reminder, the AC50 is the concentration giving half of the maximal activity seen.

“And” between values parts separate entries of the source, which are not always exact repeats. Identical values can stand only once. The source made the active and inactive calls. Rule for the calls: active = hit-call score of the fitted dose curve at least 0.9, where 1 is the maximum; inactive = score below 0.9.

Read-out in the test: Monocyte Chemoattractant Protein-1 (MCP1), CCL2 (gene 6347)
As to the kind of experiment: BSK_IMphg_MCP1: BioMAP Diversity Plus: IMphg Assay for Monocyte Chemoattractant Protein-1 (MCP1) Biomarker Activity (AID 2284253). To be noted: primary human endothelial cells with macrophages. How it is done:
BSK_IMphg is a cell-based, multiplexed-readout assay that uses venular endothelial cells and macrophages, a human vascular primary cell, with measurements taken at 24 hours after chemical dosing in a microplate: 96-well plate.BSK_IMphg_MCP1 is an assay component measured in the BSK_IMphg assay. It measures MCP-1 antibody related to regulation of gene expression using ELISA technology.Data from the assay component BSK_IMphg_MCP1 was analyzed at the endpoint, BSK_IMphg_MCP1, in the positive analysis fitting direction relative to DMSO as the negative control and baseline of activity. Using a type of binding reporter, gain or loss-of-signal activity can be used to understand protein changes. To generalize the intended target to other relatable targets, this assay endpoint is annotated to the 'cytokine' intended target family, where the subfamily is 'chemotactic factor'.
The levels of cell surface (or secreted, indicated by the prefix "s") biomarker endpoints were measured by ELISA. Overt cytotoxicity to cells in confluent adherent cultures (all systems other than the BT system) was assessed by measuring total protein levels using sulforhodamine B (SRB) staining in parallel cultures at the time of biomarker measurements, indicated as SRB endpoints. For proliferation assays for adherent cell types, individual cell types are cultured at sub-confluence and relative cell numbers quantified by SRB staining at time points optimized for each system (48 h: 3C and CASM3C systems; 72 h: BT and HDF3CGF systems; 96 h: SAg system). SRB was performed by staining cells with 0.1% SRB after fixation with 10% TCA and reading wells at 560 nm.Viability and proliferation of PBMC (T cells) was quantified by Alamar Blue reduction for the SAg and BT systems. For PBMC viability (referred to as PBMC Cytotoxicity within the assay endpoint names), cells were plated (75,000/well in a 96-well plate) and then chemical samples added for 1 h before addition of activators, SEB and TSST-1 (20 ng/mL final concentration each). Cells were incubated for 90 h. Then, Alamar Blue (20 uL/well) (Invitrogen, Cat DAL1100) was added for 6 h, and the plates were read with a fluorescence microplate reader at 546/580 nm (excitation/emission). For PBMC proliferation, cells were plated and activated as above but incubated for only 16 h prior to addition of Alamar Blue. Plates were read after 6 h.
Turning to `O=C(O)CCC(F)(F)C(F)(F)C(F)(F)C(F)(F)C(F)(F)C(F)(F)F`, the result was inactive.

With `O=C(CC(=O)C(F)(F)C(F)(F)C(F)(F)F)c1cccs1`, the AC50 was 27.7 µM (active) and 25.5 µM (active). Regarding `O=P(O)(O)CCC(F)(F)C(F)(F)C(F)(F)C(F)(F)C(F)(F)C(F)(F)C(F)(F)C(F)(F)F`, the result was inactive. The same measure, in the same setting: the same measure for `O=S(=O)(O)C(F)(F)C(F)(F)C(F)(F)C(F)(F)C(F)(F)C(F)(F)C(F)(F)C(F)(F)C(F)(F)C(F)(F)F`: “inactive”; for `C=CC(=O)OCCC(F)(F)C(F)(F)C(F)(F)C(F)(F)C(F)(F)C(F)(F)C(F)(F)C(F)(F)F`: “inactive”. The same measure, in the same setting: the same measure for `CN(Cc1cnc2nc(N)nc(N)c2n1)c1ccc(C(=O)N[C@@H](CCC(=O)O)C(=O)O)cc1`: “inactive”; for `CN(CCO)S(=O)(=O)C(F)(F)C(F)(F)C(F)(F)C(F)(F)C(F)(F)C(F)(F)C(F)(F)C(F)(F)F`: “inactive”; for `O=C(O)CCC(F)(F)C(F)(F)C(F)(F)C(F)(F)C(F)(F)F`: “inactive”. Regarding `O=C(O)C(F)(F)OC(F)(F)C(F)(F)OC(F)(F)C(F)(F)OC(F)(F)C(F)(F)C(F)(F)C(F)(F)F`, the AC50 is 38.2 µM (active) and 24 µM (active). For the compound `O=P(O)(O)CCC(F)(F)C(F)(F)C(F)(F)C(F)(F)C(F)(F)C(F)(F)F`, the result was inactive. On the same count and under the same terms, the same measure for `OCC(F)(F)C(F)(F)C(F)(F)C(F)(F)C(F)(F)C(F)(F)C(F)(F)C(F)(F)C(F)(F)C(F)(F)C(F)(F)F`: “inactive”.
